# Experimental data reported in the antibiotic and cytotoxicity screens of Wong et al. (2023).
# Among all 39,000 compounds or so, about 3,300 (8.5%) were called active. For the sample, actives were picked, then their nearest neighbours and some compounds at random.
# System: HepG2
# Experiment: cytotoxicity call (relative viability < 0.9)
# Conditions: 10 µM
row,SMILES,cytotoxicity call
1,COc1ccc(C(=O)CCC(=O)O)c2ccccc12,active
2,C[C@@H]1CN([C@@H](C)CO)C(=O)c2cc(NC(=O)Nc3ccc(C(F)(F)F)cc3)ccc2O[C@@H]1CN(C)Cc1ccncc1,inactive
3,Nc1ncccc1O,inactive
4,CN1[C@@H]2Cn3c(ccc(-c4ccccc4)c3=O)[C@H]1[C@@H](C(=O)NCCCN1CCOCC1)[C@@H]2CO,inactive
5,C[C@H](CO)N1C[C@H](C)[C@@H](CN(C)S(=O)(=O)c2cccs2)Oc2ccc(NC(=O)Cn3cnnn3)cc2C1=O,inactive
6,COC(=O)c1ccc(C(=O)OC)nc1,active
7,C[C@@H]1CN([C@@H](C)CO)C(=O)c2cc(C#Cc3ccccc3F)cnc2O[C@H]1CN(C)C(=O)Cc1ccncc1,inactive
8,O=C(C[C@@H]1C[C@@H]2c3cc(NC(=O)C4CCOCC4)ccc3O[C@@H]2[C@H](CO)O1)NCc1cc(F)ccc1F,inactive
9,C[C@H](CO)N1C[C@H](C)[C@@H](CN(C)C(=O)Nc2ccc(C(F)(F)F)cc2)OCCCC[C@H](C)Oc2ccc(NC(=O)Nc3ccccc3)cc2C1=O,inactive
10,CC(C)Cn1cnc2ccccc21,inactive
11,COc1ccc(CN(C)C[C@H]2OCCCC[C@@H](C)Oc3ccc(NC(=O)Nc4ccc(OC)cc4)cc3C(=O)N([C@H](C)CO)C[C@@H]2C)cc1,inactive
12,C[C@H](CO)N1C[C@H](C)[C@H](CN(C)C(=O)Nc2ccc(F)cc2)OCCCC[C@H](C)Oc2ccc(NC(=O)CCCN(C)C)cc2C1=O,inactive
13,Cc1ccc(S(=O)(=O)Nc2ccc3c(c2)C(=O)N([C@H](C)CO)C[C@@H](C)[C@@H](CN(C)Cc2ccc(-c4ccccc4)cc2)O3)cc1,active
14,C[C@@H]1CCCCO[C@@H](CN(C)C(=O)Nc2ccc3c(c2)OCO3)[C@@H](C)CN([C@@H](C)CO)C(=O)c2cc(NC(=O)CCC(F)(F)F)ccc2O1,inactive
15,CC(C)CC#Cc1ccc2c(c1)O[C@H](CN(C)C(=O)Cc1ccncc1)[C@H](C)CN([C@@H](C)CO)S2(=O)=O,inactive
16,COc1ccc2c3c([nH]c2c1)[C@H](CO)N(CC1CCCCC1)C[C@]13CCN(CC1)C(=O)Nc1cccc(c1)F,inactive
17,N[C@H]1CCC[C@@H]1Cc1ccc(F)cc1,inactive
18,C[C@@H]1CN([C@H](C)CO)C(=O)c2cc(NC(=O)c3ccccc3)ccc2O[C@@H](C)CCCCO[C@H]1CN(C)S(=O)(=O)c1cccs1,active
19,CC1C(=O)OC2C1CCC1(C)CCC(=O)C(C)C21 (stereo not drawn),inactive

row,SMILES,cytotoxicity call
1,C[C@@H]1CN([C@@H](C)CO)C(=O)c2cccc(NS(=O)(=O)c3ccc(F)cc3)c2O[C@H]1CN(C)Cc1ccc(Oc2ccccc2)cc1,inactive
2,C[C@H](CO)N1C[C@H](C)[C@@H](CN(C)C(=O)Nc2ccc(F)cc2)OCCCC[C@H](C)Oc2ccc(NC(=O)C3CCCCC3)cc2C1=O,inactive
3,CCCN(C)C[C@@H]1OCCCC[C@@H](C)Oc2ccc(NC(=O)Nc3ccc(C(F)(F)F)cc3)cc2C(=O)N([C@H](C)CO)C[C@H]1C,inactive
4,Cc1ccc(S(=O)(=O)Nc2cccc3c2O[C@H](CN(C)C(=O)Nc2cccc4ccccc24)[C@H](C)CN([C@H](C)CO)C3=O)cc1,inactive
5,O=C(CCCCCCC(=O)Nc1ccc([C@H]2O[C@@H](CSc3ccccc3)C[C@H](c3ccccc3)O2)cc1)NO,inactive
6,C[C@H]1CN([C@@H](C)CO)C(=O)c2cccc(NC(=O)Nc3ccc4c(c3)OCO4)c2O[C@@H]1CN(C)Cc1ccc(C(=O)Nc2ccccc2N)cc1,inactive
7,N#Cc1ccccc1C#CCO,inactive
8,Cc1ccc(C(=O)N(CCCN)[C@@H](c2oc3cc(Cl)ccc3c(=O)c2Cc2ccccc2)C(C)C)cc1,active
9,C[C@@H]1CN([C@H](C)CO)C(=O)Cc2cc(NC(=O)Nc3ccc(C(F)(F)F)cc3)ccc2O[C@@H]1CN(C)S(C)(=O)=O,inactive
10,COc1ccc(S(=O)(=O)N(C)C[C@H]2Oc3ccc(NS(=O)(=O)c4ccc(F)cc4)cc3CC(=O)N([C@H](C)CO)C[C@@H]2C)cc1,inactive
11,CO[C@H]1CN(C)C(=O)c2cc(NC(=O)Nc3ccc(Cl)cc3)ccc2OC[C@@H](C)N(C(=O)Nc2c(C)noc2C)C[C@@H]1C,inactive
12,COc1c2ccoc2cc2oc(=O)ccc12,inactive
13,CC1(C)CC[C@]2(C(=O)O[C@@H]3O[C@H](CO)[C@@H](O)[C@H](O)[C@H]3O)CC[C@]3(C)C(=CC[C@H]4[C@@]5(C)CC[C@@H](O[C@@H]6O[C@H](C(=O)O)[C@@H](O[C@@H]7OC[C@@H](O)[C@H](O)[C@H]7O)[C@H](O[C@@H]7OC[C@](O)(CO)[C@H]7O)[C@H]6O)C(C)(C)[C@@H]5CC[C@]43C)[C@@H]2C1,inactive
14,C[C@@H]1CCCCO[C@@H](CN(C)Cc2ccc(C(=O)O)cc2)[C@H](C)CN([C@H](C)CO)C(=O)c2cc(NC(=O)Nc3ccccc3)ccc2O1,inactive
15,CNC[C@@H]1Oc2ccc(NS(=O)(=O)c3cn(C)cn3)cc2CC(=O)N([C@H](C)CO)C[C@@H]1C,inactive
16,Cc1noc(C)c1S(=O)(=O)Nc1ccc2c(c1)C(=O)N([C@@H](C)CO)C[C@@H](C)[C@@H](CN(C)CC1CCCCC1)OCCCC[C@@H](C)O2,inactive
17,C[C@H]1CN([C@@H](C)CO)C(=O)c2cccc(NC(=O)Nc3ccc4c(c3)OCO4)c2O[C@H]1CN(C)Cc1ccc(-c2ccccc2)cc1,inactive
18,COc1ccc(NC(=O)Nc2ccc3c(c2)C(=O)N([C@H](C)CO)C[C@H](C)[C@@H](CN(C)Cc2ccncc2)OCCCC[C@H](C)O3)cc1,inactive
19,C=CCC[C@H](Cc1ccc(F)cc1)C(=O)OC[C@H](Cc1c[nH]c2ccccc12)NC(=O)[C@@H](CC=C)CC(=O)N[C@@H](CO)Cc1ccccc1,active
